# Screens: PubChem BioAssay, several laboratories
# Sampled rows, rich in hits. Any-hit rate of the full collection: about 3.8%.
# TIM10 inh = TIM10 yeast growth inhibition; S. cerevisiae TIM10 strain growth, BacTiter-Glo luminescence, 24 h; AID 463195; inhibition, % at 10 µM; 1.4% of 330,000 active;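 active = inhibition of 40% or more at the single tested concentration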;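 also: wild-type TIM10 isogenic control strain grown at permissive 25 °C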
# PfHsp90 yeast 2 = growth inhibition of yeast expressing Plasmodium Hsp90 | S. cerevisiae expressing PfHsp90, BacTiter-Glo ATP, 48 h; yeast lacking PDR1 and PDR3 efflux regulators | inhibition, % at 9.4 µM | 0.32% of 310,000 active | AID 504621;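 active = every replicate shows inhibition above about 80%, whatever the replicate mean, limit read from the data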;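 also: 0% = DMSO neutral controls and 100% = 20 µM radicicol positive controls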
# Beta2AR agonist = human beta-2 adrenergic receptor agonism by FAP | P07550 | Am2.2-beta2AR cells, FAP receptor internalization, flow cytometry | response, % (concentration not given with the values) | 0.43% of 340,000 active;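 active = response above a set limit, near 3 SD of response in nonfluorescent compounds, cut at about 42% in these data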
# Target sequence (P07550 whole entry, looked up): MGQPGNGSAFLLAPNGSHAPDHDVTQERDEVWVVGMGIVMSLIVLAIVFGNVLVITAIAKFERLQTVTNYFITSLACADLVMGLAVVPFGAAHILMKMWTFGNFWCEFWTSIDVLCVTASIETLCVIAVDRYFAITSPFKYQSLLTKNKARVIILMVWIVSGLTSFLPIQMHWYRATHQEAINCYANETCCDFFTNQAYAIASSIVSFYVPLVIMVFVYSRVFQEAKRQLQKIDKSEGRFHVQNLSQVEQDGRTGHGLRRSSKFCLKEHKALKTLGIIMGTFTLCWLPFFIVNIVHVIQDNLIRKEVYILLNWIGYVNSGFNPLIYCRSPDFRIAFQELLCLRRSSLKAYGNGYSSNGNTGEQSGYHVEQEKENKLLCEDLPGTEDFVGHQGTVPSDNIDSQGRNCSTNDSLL
# tim10-1 inh = tim10-1 yeast growth inhibition | inhibition, % at 20 µM | 2.2% of 330,000 active | AID 463190 | S. cerevisiae tim10-1 ts strain growth, BacTiter-Glo, 24 h;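 active = inhibition of at least 40%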;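 also: mutant grown at 25 °C; 0% = DMSO wells with yeast and 100% = wells holding no yeast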
# tim23-1 inh = tim23-1 yeast growth inhibition. S. cerevisiae tim23-1 growth, BacTiter-Glo luminescence, 24 h. 1.3% of 330,000 active. inhibition, % at 20 µM;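 active = growth inhibition of the mutant yeast at or above 50%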;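 also: temperature-sensitive mutant grown at 25 °C; plate controls were DMSO-treated mutant yeast for no effect and medium wells lacking yeast for full effect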
# * marks the source's active call; other numbers are inactive results; i = inactive; · = no result given; + = active, no number.
SMILES,TIM10 inh,PfHsp90 yeast 2,Beta2AR agonist,tim10-1 inh,tim23-1 inh
C/C(=C\C(=O)OCC(=O)NCc1ccccc1)C(=O)OCC(=O)NCc1ccccc1,0,15,-3,17,-8
Cc1cc(NC2CCCCC2)nc(-c2ccccc2O)n1,27,-14,1,37,28
COc1ccc(C(=O)N/N=C/c2sc3ccccc3c2O)cc1,·,100*,3,·,·
Cc1ccccc1CN1N=C(/C=C/c2ccccc2)CCC1=O,-26,-8,48*,4,20
CC(=NNC(=S)N1CCN(c2ccccn2)CC1)c1nccs1,·,142*,-13,·,·
O=c1[nH][nH]c(=O)c(Cl)c1Cl,·,·,-11,·,·
CCCCCCCN(c1ccccc1)[C@@H]1C[C@H]2CCCC(=O)N3CC[C@@H](C1)[C@@H]23,·,3,91*,·,·
COc1ccc(OC)c(NC(=O)Nc2ccc(O)c3ccccc23)c1,1,108*,-4,-2,-31
CC1(C)SC2C(C(=O)O)N=C(Cc3ccccc3)N2C1C(=O)O (stereo not given),·,·,-6,·,·
COc1cccc(C(=O)OCCNC(=O)c2cccnc2)c1,-12,5,0,-12,4
CN(C(=O)CSc1nnc(-c2ccco2)n1C)C1CCCCC1,-2,·,-8,10,9
C=C(C)CNC(=S)N/N=C/C1=CCC2CC1C2(C)C (stereo not given),19,-25,1,17,33
Cc1cc(=O)oc2cc(OCC(=O)NC3CCCCC3)ccc12,-3,12,9,-17,2
COc1cccc(/C=N/Nc2nc3ccccc3n3cnnc23)c1O,-6,27,109*,0,9
O=C(N/N=C/c1ccc(O)cc1)c1ccc(COc2cc(Cl)ccc2Cl)o1,12,-18,49*,3,-1
O=C1Nc2ccccc2/C1=N/N=C/c1ccc(-c2ccc([N+](=O)[O-])cc2)o1,·,4,43*,·,·
COc1ccccc1C1=NOC(COc2ccc3c(C)cc(=O)oc3c2)C1 (stereo not given),-9,-2,44*,13,27
CCOc1ccccc1N1CCN(C(=O)c2cccc(-c3ccc(O)cc3)c2)CC1,18,104*,10,1,10
COc1cccc2[nH]c3ccccc3c(=O)c12,0,12,-5,8,22
Cc1oncc1C(=O)N1CCCC(CO)(Cc2ccc(F)cc2F)C1 (stereo not given),1,-38,0,14,9
COc1ccccc1N1CCN(Cc2cc(=O)c(OCC#N)co2)CC1,1,-25,-3,-15,-9
O=c1c2c(-c3ccccc3)csc2nc2c3ccccc3c(NCCN3CCOCC3)nn12,·,10,107*,·,·
O=C1NC(=O)/C(=C\c2ccc(OCc3ccccc3)cc2)S1,7,8,6,10,9
N/C(=N\OC(=O)CC1CCCCC1)c1ccc(Br)cc1,19,18,-4,33,13
F[B-](F)(F)c1cc2ccccc2s1,·,-2,-4,·,·
SMILES,TIM10 inh,PfHsp90 yeast 2,Beta2AR agonist,tim10-1 inh,tim23-1 inh
CCCCCCc1cc2cc(S(=O)(=O)c3ccc(Cl)cc3)c(=O)oc2cc1O,13,102*,5,7,9
O=C1/C(=C/c2ccc(N3CCOCC3)o2)SC(=Nc2ccccc2)N1CCc1c[nH]c2ccccc12,12,142*,i,5,28
CC(CCc1ccccc1)NC(=O)c1ccc(Br)cc1 (stereo not given),-39,112*,-11,-12,3
Cc1nnc(NC(=O)c2ccc(Br)o2)s1,13,-2,2,18,12
O=C(N/N=C/c1ccc(Cl)cc1)c1sccc1OCc1ccc(F)cc1,-7,6,55*,-9,-31
Cc1cccc(/C(N)=N/OC(=O)COc2ccccc2Cl)c1,·,-10,-10,·,·
O=C(Cc1ccc(NC(=O)C2CCCN(C(=O)C3CC3)C2)cc1)Nc1ccc(C(=O)N2CCOCC2)cc1 (stereo not given),·,-3,-2,·,·
N#CC(C#N)=C1C=CC=CN1/C(=C\c1ccco1)C(=O)c1ccc(Br)cc1,·,13,75*,·,·
O=C(c1ccc(F)cc1)c1ccc(CN2C(=O)c3ccccc3C2=O)o1,30,9,-3,30,4
Cc1ccc(C2=NC(C)(C)N=C2SCC(=O)Nc2ccc(Cl)cc2)cc1,23,134*,-4,39,20
NS(=O)(=O)c1ccc(CCNC(=O)C(=O)c2c[nH]c3ccccc23)cc1,1,11,56*,-6,6
Cc1ccc(S(=O)(=O)Nc2ccccc2N=Cc2ccc([N+](=O)[O-])cc2[N+](=O)[O-])cc1,·,-25,-3,·,·
CCCCOc1ccc(OCCSc2nc3ccccc3n2CC(=O)O)cc1,5,3,-8,-5,11
CCOc1cc(CNC(=O)CCCn2c(=O)c3cccn3c3cccnc32)cc(OCC)c1OCC,7,-5,-11,17,14
CC(C)(C)c1cc(-c2nc(N)nc(N)n2)c(O)c(C(C)(C)C)c1,30,+,4,-38,-100
Clc1ccc2c(N/N=C/c3cccc(Br)c3)ccnc2c1,·,-23,46*,·,·
COCCCNC(=O)c1c(N)n(/N=C/c2cccnc2)c2nc3ccccc3nc12,9,-3,0,30,0
Cc1cc(-c2nc3ncccc3o2)ccc1NC(=S)NC(=O)C(C)C,-3,-3,62*,18,7
O=S(=O)(/C=C/c1ccccc1)NC1CCCCCCC1,-46,88*,-12,-7,29
COc1cc(C#Cc2c(-c3cncn3C)n(C)c3ccc(-c4ccc(OC)nc4)cc23)cc(OC)c1,5,+,19,24,25
Cc1nnc(Sc2cc(NCCCO)c([N+](=O)[O-])c3nonc23)s1,·,-5,43*,·,·
O=C1C=CC(=Nc2ccc(F)cc2)O1,·,119*,7,·,·
Cn1ccsc1=NC(=O)c1ccc(Cl)c([N+](=O)[O-])c1,-7,10,-2,-1,-1
COc1cc(/C=C(\C#N)c2nc3ccccc3s2)ccc1OCC(=O)Nc1ccccc1,·,-14,76*,·,·
CCCCn1c(N)c(N(CCOC)C(=O)COC(=O)COc2cccc(C(C)=O)c2)c(=O)[nH]c1=O,-6,-12,-6,1,9
